According to PubChem BioAssay (NCI):
The panel holds about 79,000 compounds, 15% with a hit somewhere; the sample as a whole holds those more often. Active and inactive are the calls of the source. Cut-off read from the data, not from the text of the source: active = growth inhibition above about 70%; inactive = the rest.

What was measured:
[1] = NCI Yeast Anticancer Drug Screen. Data for the rad52 strain (AID 147);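 note: 0% = growth of vehicle-treated control cultures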; settings: S. cerevisiae rad52 mutant growth inhibition, active compounds read high
Outline: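 Vehicle-treated cultures served as the reference for growth inhibition of compound-exposed yeast bearing a DNA repair mutation.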

[2] = NCI Yeast Anticancer Drug Screen. Data for the wt1 strain (AID 149);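 note: 0% = growth of vehicle-treated wt1 cultures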; settings: S. cerevisiae wt1 strain (SPY 50644) growth inhibition, active compounds read high
Outline: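 Yeast wt1 strain exposed to compounds; growth inhibition measured relative to vehicle-treated controls.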

[3] = NCI Yeast Anticancer Drug Screen. Data for the rad50EPP+ strain (AID 151);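 note: 0% = growth of vehicle-treated control cultures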; settings: S. cerevisiae rad50 mutant strain, active compounds read high
Outline: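 In this screen, rad50EPP+ yeast were exposed to compounds. Growth inhibition was scored against vehicle-treated controls.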

[4] = NCI Yeast Anticancer Drug Screen. Data for the mgt1 strain (AID 153); settings: S. cerevisiae mgt1 mutant growth inhibition, active compounds read high
Outline: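 mgt1 strain exposed; growth vs vehicle control recorded as inhibition.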

[5] = NCI Yeast Anticancer Drug Screen. Data for the rad50 strain (AID 155);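 note: 0% = growth of vehicle-only cultures of the same strain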; settings: S. cerevisiae rad50 strain growth inhibition, active compounds read high
Outline: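 Yeast carrying a defined DNA repair defect were exposed to test compounds, and growth was compared with vehicle-treated controls to give percent inhibition.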

[6] = NCI Yeast Anticancer Drug Screen. Data for the mec2-1 strain (AID 157); settings: S. cerevisiae mec2-1 strain, active compounds read high
Outline: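 Vehicle-treated cultures served as reference for growth inhibition of compound-exposed mec2-1 yeast.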

[7] = NCI Yeast Anticancer Drug Screen. Data for the rad14 strain (AID 159);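 note: 0% = growth of vehicle-treated control cultures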; settings: S. cerevisiae rad14 strain growth inhibition, active compounds read high
Outline: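 Yeast cells carrying a defined DNA-repair defect were exposed to compounds, and growth inhibition was calculated relative to vehicle-treated control cultures.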

[8] = NCI Yeast Anticancer Drug Screen. Data for the sgs1 mgt1 strain (AID 161);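 note: 0% = growth of cultures given vehicle only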; settings: S. cerevisiae sgs1 mgt1 strain, active compounds read high
Outline: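 Read-out: growth inhibition vs vehicle controls. Cells: mutant yeast strain deficient in DNA damage repair.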

[9] = NCI Yeast Anticancer Drug Screen. Data for the CLN2oe strain (AID 163);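 note: 0% = growth of vehicle-only control cultures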; settings: S. cerevisiae CLN2oe strain, active compounds read high
Outline: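 Inhibition relative to vehicle-treated yeast is reported. Cells: strain with genetic alteration in cell-cycle control, grown with compound.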

[10] = NCI Yeast Anticancer Drug Screen. Data for the cln2 rad14 strain (AID 165);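 note: 0% = growth equal to vehicle treated cultures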; settings: S. cerevisiae cln2 rad14 strain, active compounds read high
Outline: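 Each compound was tested on cln2 rad14 yeast. Inhibition of growth was calculated against vehicle-exposed controls.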

[11] = NCI Yeast Anticancer Drug Screen. Data for the bub3 strain (AID 167); settings: S. cerevisiae bub3 mutant strain, active compounds read high
Outline: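 Compounds were applied to a genetically altered yeast strain carrying a cell-cycle control defect. Growth inhibition was scored against vehicle-treated controls.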

[12] = NCI Yeast Anticancer Drug Screen. Data for the wt2 strain (AID 169);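 note: 0% = growth of vehicle-treated yeast cultures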; settings: S. cerevisiae wt2 strain growth inhibition, active compounds read high
Outline: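 Inhibition of yeast growth was determined after compound treatment, normalised to controls receiving only vehicle.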

[13] = NCI Yeast Anticancer Drug Screen. Data for the mlh1 strain (AID 171);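 note: 0% = growth of vehicle-treated control cultures of the same strain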; settings: S. cerevisiae mlh1 strain growth inhibition, active compounds read high
Outline: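 Vehicle-normalised growth inhibition of a repair- or checkpoint-altered yeast strain following compound treatment.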

[14] = NCI Yeast Anticancer Drug Screen. Data for the sgs1 strain (AID 173);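 note: 0% = growth of vehicle-only control cultures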; settings: S. cerevisiae sgs1 mutant, active compounds read high
Outline: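 Screen format: yeast with repair or checkpoint alterations, compound exposure, growth read relative to vehicle.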

[15] = NCI Yeast Anticancer Drug Screen. Data for the mlh1 rad18 strain (AID 175); settings: S. cerevisiae mlh1 rad18 strain growth inhibition, active compounds read high
Outline: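 Vehicle-treated cultures served as the reference for growth inhibition in a yeast strain carrying DNA damage repair alterations exposed to each compound.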

[16] = NCI Yeast Anticancer Drug Screen. Data for the rad18 strain (AID 177); settings: S. cerevisiae rad18 mutant growth inhibition, active compounds read high
Outline: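 Test articles were incubated with altered yeast defective in DNA damage repair. Results are given as inhibition of growth versus vehicle.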

[17] = at 5.0 µM (retest, dose inferred, filed as 0.5)
[18] = at 50.0 µM (retest, dose inferred, filed as 5.0)

Measured: growth inhibition

O=CC1(F)CC1(c1ccccc1)c1ccccc1 (stereo unspecified)
inactive: [1]; at 1.2 µM -2% | [1]; at 3.7 µM -4% | [1]; at 11.0 µM -2% | [1]; at 33.0 µM 1% | [2]; at 1.2 µM -1% | [2]; at 3.7 µM -1% | [2]; at 11.0 µM -4% | [2]; at 33.0 µM -1% | [3]; at 1.2 µM -1% | [3]; at 3.7 µM 0% | [3]; at 11.0 µM 5% | [3]; at 33.0 µM 10% | [3]; at 100.0 µM 17% | [4]; at 1.2 µM -2% | [4]; at 3.7 µM -7% | [4]; at 11.0 µM -2% | [4]; at 33.0 µM 0% | [5]; at 1.2 µM 0% | [5]; at 3.7 µM -46% | [5]; [17] -3% | [5]; at 11.0 µM 18% | [5]; at 33.0 µM 5% | [5]; [18] 17% | [5]; at 50.0 µM 27.8% | [6]; at 1.2 µM -3% | [6]; at 3.7 µM -3% | [6]; [17] 6% | [6]; at 11.0 µM -2% | [6]; at 33.0 µM 4% | [6]; [18] 21% | [6]; at 50.0 µM 21% | [7]; at 1.2 µM 0% | [7]; at 3.7 µM 1% | [7]; at 11.0 µM 2% | [7]; at 33.0 µM 7% | [8]; [17] -2% | [8]; [18] 53% | [8]; at 50.0 µM 55.6% | [9]; at 1.2 µM -2% | [9]; at 3.7 µM 1% | [9]; at 11.0 µM 2% | [9]; at 33.0 µM 1% | [9]; at 100.0 µM 25% | [10]; [17] -1% | [10]; [18] 2% | [10]; at 50.0 µM 23.8% | [11]; at 1.2 µM -2% | [11]; at 3.7 µM -4% | [11]; [17] -3% | [11]; at 11.0 µM -6% | [11]; at 33.0 µM -4% | [11]; [18] 11% | [11]; at 50.0 µM 5.65% | [12]; at 1.2 µM -1% | [12]; at 3.7 µM 6% | [12]; at 11.0 µM -2% | [12]; at 33.0 µM 2% | [13]; at 1.2 µM -2% | [13]; at 3.7 µM -3% | [13]; at 11.0 µM -3% | [13]; at 33.0 µM 2% | [14]; at 1.2 µM -2% | [14]; at 3.7 µM -1% | [14]; at 11.0 µM 3% | [14]; at 33.0 µM 22% | [15]; [17] -1% | [15]; [18] 14% | [15]; at 50.0 µM 14.2% | [16]; at 1.2 µM -6% | [16]; at 3.7 µM 2% | [16]; at 11.0 µM 3% | [16]; at 33.0 µM 13%
active: [1]; at 100.0 µM 81% | [2]; at 100.0 µM 73% | [4]; at 100.0 µM 87% | [5]; at 100.0 µM 94% | [6]; at 100.0 µM 87% | [7]; at 100.0 µM 80% | [11]; at 100.0 µM 89% | [12]; at 100.0 µM 98% | [13]; at 100.0 µM 94% | [14]; at 100.0 µM 98% | [16]; at 100.0 µM 94%

Brc1ccc(B2Nc3ccccc3N2)cc1
active: [5]; at 50.0 µM 73.8% | [8]; [18] 77% | [8]; at 50.0 µM 82.1% | [10]; at 50.0 µM 71.7% | [11]; [18] 73% | [11]; at 50.0 µM 84.8% | [15]; [18] 87% | [15]; at 50.0 µM 82.5%
inactive: [1]; at 1.2 µM 3% | [1]; at 3.7 µM 14% | [1]; at 11.0 µM 29% | [1]; at 33.0 µM 42% | [1]; at 100.0 µM 46% | [2]; at 1.2 µM -2% | [2]; at 3.7 µM -1% | [2]; at 11.0 µM 16% | [2]; at 33.0 µM 31% | [2]; at 100.0 µM 40% | [3]; at 1.2 µM 10% | [3]; at 3.7 µM 19% | [3]; at 11.0 µM 29% | [3]; at 33.0 µM 34% | [3]; at 100.0 µM 42% | [4]; at 1.2 µM -5% | [4]; at 3.7 µM -2% | [4]; at 11.0 µM 10% | [4]; at 33.0 µM 25% | [4]; at 100.0 µM 5% | [5]; at 1.2 µM 6% | [5]; at 3.7 µM 14% | [5]; [17] 21% | [5]; at 11.0 µM 29% | [5]; at 33.0 µM 44% | [5]; [18] 53% | [5]; at 100.0 µM 54% | [6]; at 1.2 µM 1% | [6]; at 3.7 µM 6% | [6]; [17] 17% | [6]; at 11.0 µM 18% | [6]; at 33.0 µM 31% | [6]; [18] 59% | [6]; at 50.0 µM 56.8% | [6]; at 100.0 µM 46% | [7]; at 1.2 µM 13% | [7]; at 3.7 µM 24% | [7]; at 11.0 µM 37% | [7]; at 33.0 µM 53% | [7]; at 100.0 µM 63% | [8]; [17] 31% | [9]; at 1.2 µM -3% | [9]; at 3.7 µM 5% | [9]; at 11.0 µM 29% | [9]; at 33.0 µM 39% | [9]; at 100.0 µM 43% | [10]; [17] 12% | [10]; [18] 40% | [11]; at 1.2 µM 9% | [11]; at 3.7 µM 19% | [11]; [17] 30% | [11]; at 11.0 µM 15% | [11]; at 33.0 µM 43% | [11]; at 100.0 µM 52% | [12]; at 1.2 µM -4% | [12]; at 3.7 µM -4% | [12]; at 11.0 µM 6% | [12]; at 33.0 µM 17% | [12]; at 100.0 µM 27% | [13]; at 1.2 µM 0% | [13]; at 3.7 µM 6% | [13]; at 11.0 µM 17% | [13]; at 33.0 µM 28% | [13]; at 100.0 µM 44% | [14]; at 1.2 µM 0% | [14]; at 3.7 µM 6% | [14]; at 11.0 µM 23% | [14]; at 33.0 µM 35% | [14]; at 100.0 µM 45% | [15]; [17] 47% | [16]; at 1.2 µM -2% | [16]; at 3.7 µM 1% | [16]; at 11.0 µM 13% | [16]; at 33.0 µM 23% | [16]; at 100.0 µM 36%
